Only some compounds are listed: those with a hit (about 3.1% of all), similar ones and a draw of the others.
Pin1 inhibitor – human Pin1 inhibition. Q13526. Pin1 FP peptide displacement, HiFluor488, 10 min. Potency, µM (highest dose often 115 µM), for inactives: top-dose activity, negative = inhibition, hits mostly inhibitors. 0.009% of 390,000 active. AID 504891; active means well fitted inhibition curve with a large enough effect in the polarisation, with a control signal flat, not every such curve was filed as active; inconclusive means small, poorly fitted or top-dose-only effect, or effect the other way, or a change in a side signal; inactive means no such curve, though single readings can be large or run the other way; the % refers to the polarisation; further: on the % scale 0 is the no-effect control and ±100 the full control effect
Target sequence (Q13526 whole entry, looked up): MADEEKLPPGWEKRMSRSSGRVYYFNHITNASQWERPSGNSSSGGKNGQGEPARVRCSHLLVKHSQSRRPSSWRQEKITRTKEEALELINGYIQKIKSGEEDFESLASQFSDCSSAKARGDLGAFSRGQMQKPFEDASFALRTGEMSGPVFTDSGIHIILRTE
VDR inhibitor – inhibitors of human vitamin D receptor; P11473; VDR-SRC2-3 peptide fluorescence polarization, 2 h; Potency, µM, without a hit: max response, negative = inhibition, usual class: inhibitors; 0.93% of 400,000 active; AID 504847; further: on the % scale 0 is the no-effect control and ±100 the full control effect
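After 23 nl compound addition and a short centrifugation, plates sat for 2 hours at ambient temperature; polarization of fluorescence then indicated loss of VDR binding to peptide SRC2-3.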
PLK1 PBD inh – PLK1 (human) polo-box domain binding inhibition | P53350 | Plk1 PBD binding of FITC phosphopeptide, fluorescence polarization | Potency, µM, for inactives: max response, negative = inhibition, actives largely listed as inhibitors | 2.8% of 360,000 active | AID 720504; further: series mostly up to about 57 µM; on the % scale 0 is the no-effect control and ±100 the full control effect; nearly all actives have a fitted effect of over 65% in size
TDP1 inh – inhibitors of human tyrosyl-DNA phosphodiesterase TDP1; Q9NUW8; recombinant TDP1, AlphaScreen DNA substrate cleavage; Potency, µM (top dose mostly 130 µM), for inactives: top-dose activity change, negative = inhibition, actives largely listed as inhibitors; 0.28% of 350,000 active; further: on the % scale 0 is the no-effect control and ±100 the full control effect; nearly all actives have a fitted effect of over 40% in size
Target sequence (Q9NUW8 whole entry, looked up): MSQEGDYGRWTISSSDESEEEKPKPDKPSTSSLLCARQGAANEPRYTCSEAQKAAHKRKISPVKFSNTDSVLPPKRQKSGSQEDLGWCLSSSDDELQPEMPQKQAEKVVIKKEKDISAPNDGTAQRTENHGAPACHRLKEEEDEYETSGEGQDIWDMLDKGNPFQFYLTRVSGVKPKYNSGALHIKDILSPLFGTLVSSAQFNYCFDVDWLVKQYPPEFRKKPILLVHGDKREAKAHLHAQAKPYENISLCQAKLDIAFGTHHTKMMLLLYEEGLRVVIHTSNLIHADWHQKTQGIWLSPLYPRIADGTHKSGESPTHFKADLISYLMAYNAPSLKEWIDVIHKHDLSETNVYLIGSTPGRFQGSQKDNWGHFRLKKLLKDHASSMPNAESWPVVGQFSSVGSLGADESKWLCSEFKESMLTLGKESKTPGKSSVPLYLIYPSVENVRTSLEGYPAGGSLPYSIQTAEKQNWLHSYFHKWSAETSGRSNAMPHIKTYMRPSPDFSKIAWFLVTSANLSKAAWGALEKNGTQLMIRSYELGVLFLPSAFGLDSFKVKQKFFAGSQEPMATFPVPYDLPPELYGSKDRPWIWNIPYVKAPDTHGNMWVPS
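Here, a 5' biotin and 3' phosphotyrosine-FITC DNA oligonucleotide reports Tdp1 activity: intact substrate bridges AlphaScreen beads, while cleavage leaves a 3' phosphate and drops signal. All incubations at room temperature.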
S-ASM inh – inhibitors of human secretory acid sphingomyelinase | AID 504937 | P17405 | Potency, µM (highest dose often 57.5 µM), inactives show top-dose activity change, negative = inhibition, most hits filed as inhibitors | placental ASM, HMU-PC fluorogenic substrate, 60 min | 0.006% of 340,000 active
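Human placenta-derived ASM preincubated with compound 10 min at room temperature, then reacted with 9 uM (final) fluorogenic HMU-PC substrate for 60 min at 37 C. Stop solution raises pH to 10; fluorescence read at Ex 386/Em 447 nm.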
Tb PFK inh-1 – T. brucei PFK enzyme inhibition | 0.17% of 330,000 active | Potency, µM (titrated, usually from 57.5 µM), without a hit: at the highest dose activity, negative = inhibition, most hits filed as inhibitors | AID 485367 | T. brucei PFK, ADP-Glo luminescence | O15648;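 further: 0% = uninhibited 1x PFK enzyme wells and -100% = no-enzyme wells; nearly all actives have a fitted effect of over 60% in size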
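Compounds were pin-transferred as a titration series up to 57 uM into substrate buffer (0.5 mM F6P, 0.1 mM ATP, pH 8.0), then 1.25 nM PFK was added and reactions ran 45 min before ADP-Glo detection.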
Tb PFK KinaseGlo – orthogonal confirmation of T. brucei phosphofructokinase inhibitors; Tb PFK enzyme, ATP depletion, Kinase-Glo Plus luminescence; 47% of 1,100 active; shares compounds with Tb PFK inh-1; Potency, µM (highest dose often 57.5 µM), for inactives: at the top dose inhibition; calls by dose curve; further: nearly all actives have a fitted effect of over 60% in size
Tb PFK inh-2 – T. brucei PFK enzyme inhibition, hit validation; 41% of 1,100 active; shares compounds with Tb PFK inh-1; purified T. brucei PFK, ADP-Glo luminescence, 45 min; Potency, µM (highest dose often 57.5 µM), without a hit: at the highest dose activity change, negative = inhibition, usual class: inhibitors; AID 504637;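 further: plate controls were full PFK enzyme control for no effect and no enzyme control for full effect; nearly all actives have a fitted effect of over 60% in size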
Active calls of the source: *; i = inactive; ? = inconclusive; . = not tested or not shown; ! = a repeat was not active; [ ] = dose if it differs, or a comment. Unless noted, the call rests on the fitted dose curve; in most records, active means well fitted curve in the direction sought with a large enough effect; inconclusive means small, poorly fitted or top-dose-only effect, or another doubt; inactive means no such curve, though single readings can be large; an effect the other way counts as inactive or inconclusive. Potency means the concentration at half of the fitted maximal effect.

SMILES | Pin1 inhibitor | VDR inhibitor | PLK1 PBD inh | TDP1 inh | S-ASM inh | Tb PFK inh-1 | Tb PFK KinaseGlo | Tb PFK inh-2
CC(=O)[C@@H]1CC[C@@H]2[C@@H]3CCC4=CC(=O)CC[C@@]4(C)[C@H]3CC[C@]21C | . | ? | . | 5%[21 µM] | . | . | . | .
CCN1C(=O)C(=C2C=C(C)N(Cc3ccco3)C(C)=C2)C(=O)N(CC)C1=S | -4% | 2% | -11% | -1% | 183% | -3% | . | .
CN(CC(=O)NC(=O)NCc1ccco1)CC(=O)Nc1ccccc1Cl | -1% | 7% | -10% | 0% | -2% | ? | . | .
O=C1Nc2ccc(Cl)cc2C(c2ccccc2Cl)=NC1O (centres undefined) | . | -1% | . | 7% | . | . | . | .
Cc1ccc(N/N=C/c2c(C)c(C#N)c(=O)n(C)c2O)cc1C | ? | ? | 24µM* | -1% | 9% | ? | 6% | -3%
NS(=O)(=O)c1ccc(NC(=O)CSc2ccccc2)cc1 | 2% | -3% | 0% | 4% | 2% | 15µM* | 24µM* | 30µM*
CCN1C[C@@]2(COC)[C@H]3[C@@H](OC)[C@H]4C1[C@@]3([C@H](OC)C[C@@H]2O)[C@H]1C[C@@]2(O)[C@@H](OC(=O)c3ccccc3)[C@@H]1[C@@]4(OC(C)=O)[C@H](O)[C@@H]2OC | . | 1% | . | 10%[21 µM] | . | . | . | .
CCCCC(=O)Nc1ccc(F)c(Cl)c1 | -1% | -4% | -1% | 0% | -3% | ? | ? | -12%
C[C@]12CC[C@@H]3[C@@H](CCC4=CC(=O)CC[C@@H]43)[C@@H]1CC[C@@H]2OC(=O)CCc1ccccc1 | . | -17% | . | 3% | . | . | . | .
CC(=O)N1CCN(c2ccc(OCC3CO[C@@](Cn4ccnc4)(c4ccc(Cl)cc4Cl)O3)cc2)CC1 (some centres undefined) | . | ? | . | 18%[56.1 µM] | . | . | . | .
Cc1ccc(-c2nc3c(c(SCC(=O)Nc4cccc(C(=O)O)c4)n2)Cc2cccc(C)c2O3)cc1 | ? | 6% | . | . | . | 1.7µM* | 1.1µM* | ?
C=CCN1CCc2cccc3c2[C@H]1Cc1ccc(O)c(O)c1-3 | -5% | 10µM*! | 38µM* | . | 8% | ? | 6µM* | 6µM*
COC(=O)N1CCN(c2ccc(Cl)c(Cl)c2)CC1 | 2% | 0% | -2% | -1% | -1% | 30µM* | 24µM* | 30µM*
CC(C)C#N | . | . | . | 3% | . | . | . | .
Fc1cc2ncn(Cc3ccccc3)c2cc1F | -10% | -1% | 1% | 3% | -3% | ? | ? | ?
CC(C)(C)C(=O)[C@@H]1[C@@H]2C(=O)N(c3ccc4c(c3)OCCO4)C(=O)[C@@H]2C2c3ccccc3C=CN21 (some centres undefined) | 0% | -14% | 11µM* | 6% | -3% | ? | 2% | -1%
CC/C=C\C/C=C\C/C=C\C/C=C\C/C=C\CCCC(=O)NCCc1ccc(O)c(O)c1 | . | -15% | . | -3% | . | . | . | .
COc1cc(/C=C/c2ccc3c([N+](=O)[O-])cccc3n2)ccc1OCC(=O)O | -3% | -12% | -8% | . | 20% | ? | -25% | ?
CN1CCC(OC(=O)Cc2ccccc2)CC1 | -5% | 6% | -10% | -5% | 3% | 1% | . | .
CS(=O)(=O)N1CCC2(CCCN(Cc3ccncc3)C2)CC1 | . | -20% | . | . | . | . | . | .
O=C(Nc1ccc2c(c1)OCO2)c1cccc2c1C(=O)N(Cc1cccnc1)C2 | ? | 4% | -5% | . | -5% | ? | ? | ?
O=C(N/N=C/c1ccc(O)c(O)c1O)/C(=C/c1ccc([N+](=O)[O-])cc1)NC(=O)c1ccccc1 | ? | ? | 9.5µM* | 12% | ? | 24µM* | 3.4µM* | 11µM*
Oc1ccc(C2CNCc3sccc32)cc1O (centres undefined) | 2% | 13µM*! | -10% | 11%[56.1 µM] | 8% | ? | ? | ?
NC(=S)N=Nc1ccc(NN=C(N)N)cc1 | -6% | 18µM* | 3.8µM* | . | -5% | ? | 6.7µM* | 13µM*
CCn1c2ccccc2c2cc(NC(=O)CSc3nnc(C4CC4)n3Cc3ccco3)ccc21 | 8% | -13% | -21% | 7% | -10% | ? | ? | -28%
SMILES | Pin1 inhibitor | VDR inhibitor | PLK1 PBD inh | TDP1 inh | S-ASM inh | Tb PFK inh-1 | Tb PFK KinaseGlo | Tb PFK inh-2
CC1CCN(S(=O)(=O)c2ccc3c(c2)CCC(=O)N3CC(=O)Nc2cccc(C#N)c2)CC1 | ? | 18% | . | ? | . | 9.5µM* | 6µM* | 12µM*
N[C@@H](CCCCP(=O)(O)O)C(=O)O | . | 2% | . | -6%[56.1 µM] | . | . | . | .
N#Cc1cc2c(nc1SCC(=O)Nc1ccc(C(F)(F)F)cc1)C1CCN2CC1 | 0% | -7% | . | 6% | . | . | . | .
Fc1ccc(NC(=S)Nc2ccc(F)c(Cl)c2)cc1Cl | -4% | -17% | ? | 4% | -4% | ? | ? | -30%
O=C(OCc1ccc(Cl)c(Cl)c1)c1ccccn1 | 0% | -8% | 1% | -4% | 0% | ? | . | .
CCC(CC)c1nnc(NC(=O)CC(C)c2ccccc2)s1 (centres undefined) | -7% | -1% | ? | . | 0% | 0% | . | .
COCCN(C(=O)CCl)c1c(C)cccc1C | . | 9% | . | 11% | . | . | . | .
[N-]=[N+]=CC(=O)OCC(N)C(=O)O (centres undefined) | . | 6% | . | 7% | . | . | . | .
O=C(COC(=O)Cc1ccc(Cl)c(Cl)c1)Nc1ccc2[nH]c(=O)[nH]c2c1 | 30% | -11% | -1% | 5% | -2% | 21µM* | ? | 13µM*
Cc1ccc(C(=O)Nc2cccc([N+](=O)[O-])c2)cc1S(=O)(=O)Nc1cccc(C(=O)O)c1 | 6% | -25% | 15µM* | -6% | -23% | 19µM* | 7.6µM* | 19µM*
CC(=O)NC1=NN(C(C)=O)C(C)(c2ccccc2)S1 (centres undefined) | 2% | 3% | -2% | . | 5% | ? | 1% | -1%
CCOC(=O)c1c(-n2c(C)cc(/C=C3/C(=O)NC(=O)N(CC)C3=O)c2C)sc2c1CCCC2 | -3% | 2% | ? | . | ? | . | . | .
O=C1Nc2ccccc2Sc2ccccc21 | -2% | -25% | 3% | 0% | 0% | 1% | . | .
Cc1ccc(S(=O)(=O)N2[C@@H](c3ccccc3F)C(C(=O)O)=CC[C@H]2c2ccc(Cl)c(Cl)c2)cc1 | ? | -3% | ? | -3% | 0% | 27µM* | 7% | 1%
CC1(C)[C@@H](O)C[C@H]2[C@](C)(O)[C@@H]3CC[C@H]4[C@@H](O)[C@@]3(C[C@@H](O)[C@@]21O)C[C@@]4(C)O | . | -8% | . | 10% | . | . | . | .
Cc1ccc(S(=O)(=O)N2CCCCC2)cc1NC(=O)CN1CC=C(c2ccccc2)CC1 | ? | 0% | 3% | 5% | 4% | -1% | . | .
Cc1nn(Cc2ccccc2)c(C)c1C(=O)OCC(=O)Nc1cccc(S(N)(=O)=O)c1 | -8% | 0% | -10% | 5% | 0% | -4% | . | .
CC(C)(C)[C@]1(O)C[C@@H]2OC(=O)CC23C(=O)O[C@@H]2OC(=O)[C@H](O)C231 (some centres undefined) | . | 9% | . | 7% | . | . | . | .
COC(=O)[C@@H]1C[C@H](OC(C)=O)C(=O)[C@H]2[C@@]1(C)CC[C@H]1C(=O)O[C@H](c3ccoc3)C[C@]21C | . | ? | . | 16% | . | . | . | .

Compound activity: PubChem BioAssay, National Center for Advancing Translational Sciences (NCATS)
